Reference: PubChem BioAssay AID1159580 (chemical genetic matrix, 2015)
Several values for one entry are separate records, joined by “and”; a condition that tells them apart may be missing. Equal entries are not always repeated. Hit rate of the full screen: of about 5,500 compounds, about 2,000 (36%) were called active. Not shown: some 18% with an inconclusive outcome. Rule as the data show it: active = normalized growth mostly below about 0.91 (no sharp cut-off); inconclusive = no clear call, values can overlap the other calls; inactive = mostly above about 0.92. This is one part of the list.

Experiment: chemical genetic growth profiling, strain panel (AID 1159580);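 also: tested at 20 µM; growth read once vehicle control cultures reached saturation at 30 °C; 1 = growth at the plate median or of vehicle wells; lower values mean less growth of the strain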
Conditions: S. cerevisiae deletion strains, growth OD

Measured: normalized growth

C=CCSCC1Nc2cc(Cl)c(S(N)(=O)=O)cc2S(=O)(=O)N1 (configuration not stated)
inactive: locus YAL013W, strain DEP1, active compounds read low 1.01 | locus YAL021C, strain ccr4, active compounds read low 0.994 | locus YAL026C, strain drs2, active compounds read low 1.01 | locus YAL030W, strain snc1, active compounds read low 1 | locus YBL061C, strain skt5, active compounds read low 1 | locus YBR009C, strain hhf1, active compounds read low 0.995 | locus YBR021W, strain FUR4, active compounds read low 0.991 | locus YBR023C, strain chs3, active compounds read low 1 | locus YBR171W, strain sec66, active compounds read low 1.01 | locus YBR229C, strain ROT2, active compounds read low 1.01 | locus YBR231C, strain swc5, active compounds read low 0.985 | locus YBR279W, strain paf1, active compounds read low 1 | locus YCL011C, strain gbp2, active compounds read low 1 | locus YCL016C, strain dcc1, active compounds read low 0.993 | locus YCL029C, strain bik1, active compounds read low 1.02 | locus YCL061C, strain MRC1, active compounds read low 1 | locus YCL069W, strain vba3, active compounds read low 0.999 | locus YCR088W, strain abp1, active compounds read low 1 | locus YDL005C, strain med2, active compounds read low 0.997 | locus YDL035C, strain GPR1, active compounds read low 1.01 | locus YDL040C, strain nat1, active compounds read low 1 | locus YDL074C, strain BRE1, active compounds read low 1.01 | locus YDL101C, strain DUN1, active compounds read low 1.01 | locus YDL134C, strain PPH21, active compounds read low 1.01 | locus YDL185W, strain tfp1, active compounds read low 1.02 | locus YDL192W, strain arf1, active compounds read low 1.02 | locus YDR001C, strain nth1, active compounds read low 1 | locus YDR069C, strain doa4, active compounds read low 0.997 | locus YDR101C, strain arx1, active compounds read low 1.01 | locus YDR137W, strain rgp1, active compounds read low 1 | locus YDR150W, strain NUM1, active compounds read low 1.01 | locus YDR159W, strain sac3, active compounds read low 0.981 | locus YDR162C, strain NBP2, active compounds read low 1.02 | locus YDR195W, strain ref2 1 | locus YDR297W, strain sur2, active compounds read low 1 | locus YDR318W, strain mcm21, active compounds read low 1.02 | locus YDR334W, strain swr1, active compounds read low 1 | locus YDR335W, strain msn5, active compounds read low 1.01 | locus YDR388W, active compounds read low 1.02 | locus YDR392W, strain spt3, active compounds read low 0.939 | locus YDR502C, strain sam2, active compounds read low 1.03 | locus YEL003W, strain gim4, active compounds read low 1 | locus YEL037C, strain rad23, active compounds read low 1 | locus YEL061C, strain CIN8 (second series), active compounds read low 0.997 | locus YEL061C, strain CIN8, active compounds read low 1 | locus YER015W, strain faa2, active compounds read low 1 | locus YER016W, strain bim1, active compounds read low 1 | locus YER110C, active compounds read low 1.03 | locus YER111C, strain swi4, active compounds read low 1 | locus YER155C, strain BEM2 (second series), active compounds read low 1 | locus YER155C, strain BEM2, active compounds read low 1 | locus YER167W, strain BCK2, active compounds read low 1 | locus YFR010W, strain ubp6, active compounds read low 1.01 | locus YGL078C, strain dbp3, active compounds read low 1.03 | locus YGL086W, strain mad1, active compounds read low 1.01 | locus YGL167C, strain pmr1, active compounds read low 1 | locus YGL173C, strain kem1, active compounds read low 1 | locus YGL227W, strain vid30, active compounds read low 0.99 | locus YGL240W, strain doc1, active compounds read low 0.992 | locus YGL248W, strain PDE1, active compounds read low 1.01 | locus YGL253W, strain hxk2, active compounds read low 0.992 | locus YGR078C, strain PAC10, active compounds read low 1 | locus YGR135W, strain pre9, active compounds read low 1.01 | locus YGR229C, strain SMI1, active compounds read low 1.01 | locus YGR252W, strain gcn5, active compounds read low 1.06 | locus YHR013C, strain ard1, active compounds read low 0.988 | locus YHR027C, strain rpn1, active compounds read low 1.01 | locus YHR030C, strain SLT2, active compounds read low 1 and 1.06 | locus YHR079C, strain IRE1 (second series), active compounds read low 1.02 | locus YHR079C, strain IRE1, active compounds read low 1.06 | locus YHR094C, strain hxt1, active compounds read low 1.02 | locus YHR129C, strain ARP1, active compounds read low 1.02 | locus YHR142W, strain chs7, active compounds read low 0.988 | locus YHR200W, strain rpn10, active compounds read low 1.03 | locus YIL066C, strain RNR3, active compounds read low 1 | locus YIL073C, strain SPO22, active compounds read low 1.08 | locus YIL125W, strain kgd1, active compounds read low 1.02 | locus YIR030C, strain dcg1, active compounds read low 1.03 | locus YJL092W, strain hpr5, active compounds read low 0.995 | locus YJL095W, strain BCK1 (second series), active compounds read low 0.994 | locus YJL095W, strain BCK1, active compounds read low 1 and 1.06 | locus YJL115W, strain asf1, active compounds read low 1 | locus YJL129C, strain trk1, active compounds read low 0.989 | locus YJL134W, strain LCB3, active compounds read low 1.01 | locus YJL154C, strain vps35, active compounds read low 0.999 | locus YJL164C, strain tpk1, active compounds read low 1.01 | locus YJL166W, strain qcr8, active compounds read low 0.998 | locus YJL168C, strain set2, active compounds read low 1.03 | locus YJL187C, strain SWE1 (second series), active compounds read low 1.01 | locus YJL187C, strain SWE1, active compounds read low 1 | locus YJR043C, strain POL32, active compounds read low 1 | locus YJR066W, strain TOR1, active compounds read low 0.991
